# The whole screen tested about 69,000 compounds, of which about 1,000 (1.4%) showed an effect of 50% or more. The list comes from a sample in which strong results are over-represented; it also holds similar structures and randomly drawn compounds.
# Tested on: Leishmania donovani
# Test: Leishmania intramacrophage assay
# Format: functional, organism-based
# Parameters: scale not given: in the data most compounds retested in dose-response had high values
structure (smiles),measurement,setting,value
O=C(O)C(F)(F)F.O=C(c1ccc[nH]1)N1CCn2cc(CN3CCCC3)nc2C1,Percent Effect,"30 µM, 30.03 µM",-3.456%
O=C(O)C(F)(F)F.O=C(c1ccc[nH]1)N1CCn2cc(Cn3cccn3)nc2C1,Percent Effect,"30.3 µM, […]",51.47%
O=C(Cc1ccc(F)cc1)N1CCn2cc(Cn3cccn3)nc2C1.O=C(O)C(F)(F)F,Percent Effect,"30 µM, 30.03 µM",-23.45%
CCNC(=O)NC(C)c1nc(-c2ccc(Br)cc2)no1 (stereo not given),Percent Effect,"30.3 µM, […]",26.95%
O=C(O)C(F)(F)F.O=C(O)C(F)(F)F.O=C1NC2(CCN(Cc3cccs3)CC2)CC1c1ccncc1 (stereo not given),Percent Effect,"30.3 µM, […]",15.69%
O=C(c1ccc(F)c(F)c1)N1CCC[C@]2(C[C@@H](OCC3CC3)CO2)C1,Percent Effect,"30.3 µM, […]",53.63%
COCCn1cc(C(=O)N2CCCC2c2ccncc2)c2ccccc21 (stereo not given),Percent Effect,"30.3 µM, […]",-8.376%
Cc1noc(C)c1-c1cncc(C2CCCN2Cc2cn(C)cn2)n1 (stereo not given),Percent Effect,"30.3 µM, […]",19.34%
COc1ccccc1C1(CNc2snc(Cl)c2C#N)CCCC1,Percent Effect,"30.3 µM, […]",7.398%
CCO[C@H]1CO[C@@]2(CCN(Cc3ccc4c(c3)OCO4)C2)C1.O=C(O)C(F)(F)F,Percent Effect,"30.3 µM, […]",9.141%
Cn1cncc1CN1CCCC1c1cncc(Oc2ccc(F)cc2)n1 (stereo not given),Percent Effect,"30.3 µM, […]",23.83%
N#Cc1cnc2c(F)cc(F)cc2c1NC1CCN(CC(N)=O)CC1,Percent Effect,"30.3 µM, […]",54.87%
Cc1ccc(C(=O)N2CCC3(CCN(Cc4ccccn4)C3=O)C2)cn1 (stereo not given),Percent Effect,"30.3 µM, […]",50.83%
Cc1nn(CCC#N)c(C)c1[C@@H]1C=C[C@@H](NCc2ccc(F)cc2)C1,Percent Effect,"30.3 µM, […]",101.5%
Cc1cnc(CN2CCN(c3nc(C)cs3)C(C)C2)cn1 (stereo not given),Percent Effect,"30.3 µM, […]",-40.38%
CCO[C@@H]1CO[C@@]2(CCN(Cc3ccc4c(c3)OCO4)C2)C1.O=C(O)C(F)(F)F,Percent Effect,"30.3 µM, […]",22.42%
Cc1ccc2c(n1)N(CCN(C)C)CCN(C(=O)c1cscn1)C2.O=C(O)C(F)(F)F.O=C(O)C(F)(F)F,Percent Effect,"30.3 µM, […]",4.389%
COCCc1noc(C2CCN(S(=O)(=O)c3cccs3)CC2)n1,Percent Effect,"30.3 µM, […]",57.18%
CN(C)CC1(O)CCCN(c2noc(-c3ccccc3)n2)CC1 (stereo not given),Percent Effect,"30.3 µM, […]",2.473%
Cc1cc(C)n(CC2CCCN2CC(=O)N(C)Cc2ccco2)n1 (stereo not given),Percent Effect,"30.3 µM, […]",34.8%
O=C(c1cocn1)N1CCC[C@]2(C[C@@H](OCC3CC3)CO2)C1,Percent Effect,"30.3 µM, […]",14.29%
O=C(CSc1ccncc1)NC1CC(=O)N(CCc2ccccc2)C1 (stereo not given),Percent Effect,"30.3 µM, […]",1.719%
Cc1cccc(=O)n1CCCNc1ncnc2c1CCNCC2,Percent Effect,"30.3 µM, […]",9.317%
COCCN1C[C@H]2CC[C@@H]1CN(Cc1cc(=O)c3cc(C)ccc3[nH]1)C2,Percent Effect,"30.3 µM, […]",38.8%
Cc1ccccc1OCn1ccc(C(=O)NCCN2CCOCC2)n1,Percent Effect,"30.3 µM, […]",-13.65%
O=C1CCN(C(=O)c2csc(-c3ccc(C(F)(F)F)cc3)n2)CCN1,Percent Effect,"30.3 µM, […]",-4.65%
Cc1c(-c2c(-c3ccccc3)ncn2[C@H](CO)C(=O)O)cnn1C,Percent Effect,"30.3 µM, […]",25.35%
O=C(O)C(F)(F)F.O=C(c1ncccn1)N1CCC[C@]2(C[C@@H](Oc3ncccc3F)CO2)C1,Percent Effect,"30.3 µM, […]",-9.266%
Cn1cc(-c2cc(-c3cnn(C)c3)n(CC(=O)NC3CC3)n2)cn1,Percent Effect,"30.3 µM, […]",-1.984%
CC(C)C(C(N)=O)c1cccc(Cl)c1 (stereo not given),Percent Effect,"30.3 µM, […]",23.22%
CN1CCCC1(CCCc1cccnc1)C(=O)NCc1nccn1C (stereo not given),Percent Effect,"30.3 µM, […]",27.11%
CN(C)c1cc(CNC(=O)c2ccc(F)cc2F)ccn1,Percent Effect,"30 µM, 30.03 µM",42.64%
CCc1nc(CN(C)CC(=O)NC(C)C)cs1,Percent Effect,"30.3 µM, […]",35.21%
CCCc1cc(C(=O)N[C@H](C)[C@@H](O)c2ccc(O)cc2)n(C)n1,Percent Effect,"30.3 µM, […]",13.63%
CCCc1cc(C(=O)NC(C)c2ccccc2)n(C)n1 (stereo not given),Percent Effect,"30.3 µM, […]",52.97%
CCCc1cc(C(=O)N[C@@H](CO)[C@@H](O)c2ccccc2)n(C)n1,Percent Effect,"30.3 µM, […]",0.7938%
CN(Cc1ccco1)C(=O)NCc1ccnc(SC(C)(C)C)c1,Percent Effect,"30.3 µM, […]",10.46%
CCn1cc(CNCc2ccc(C(=O)OC)cc2)c(C)n1,Percent Effect,"30.3 µM, […]",-10.67%
CN(C)CC1(O)CCCN(C(=O)Cc2ccc(Cl)c(Cl)c2)C1 (stereo not given),Percent Effect,"30.3 µM, […]",-2.799%
CC(C)Nc1nc(N2CCCC2)nc2c1CN(C)CC2,Percent Effect,"30.3 µM, […]",20.69%
CCC(C)N1CCc2nc(N3CCCC3)nc(NC(C)C)c2C1 (stereo not given),Percent Effect,"30.3 µM, […]",35.6%
CC(C)Nc1nc(N2CCCC2)nc2c1CN(C(C)C)CC2,Percent Effect,"30 µM, 30.03 µM",-2.181%
Cc1nc(CN2CCc3nc(NC(C)C)nc(C)c3C2)cs1,Percent Effect,"30.3 µM, […]",4.033%
CC(C)Nc1nc(N2CCCC2)nc2c1CN(c1ncc(F)cn1)CC2,Percent Effect,"30.3 µM, […]",60.7%
Cc1nc(CN2CCc3nc(N4CCCC4)nc(NC(C)C)c3C2)cs1,Percent Effect,"30.3 µM, […]",51.28%
O=C(OCc1cccs1)c1cccc(C(=O)N2CCCC2)n1,Percent Effect,"30.3 µM, […]",3.746%
Cn1cc(-c2ncc3c(c2C(=O)O)CCN(Cc2ccco2)C3)cn1.O=C(O)C(F)(F)F,Percent Effect,"30.3 µM, […]",10.3%
Cc1ccc(C(=O)NCc2ccnc(N(C)C)c2)c(C)c1,Percent Effect,"30.3 µM, […]",24.48%
O=C(c1ccccn1)N1CCCC(c2ncncc2-c2ccncc2)C1 (stereo not given),Percent Effect,"30.3 µM, […]",-13.38%
O=C(O)C(F)(F)F.O=C1NCC[C@]12CN(CC1CCOCC1)C[C@H]2c1ccccc1,Percent Effect,"30.3 µM, […]",7.927%
Cc1cccc(CNC(=O)c2cccnc2N)c1,Percent Effect,"30.3 µM, […]",26.02%
Nc1ncccc1C(=O)NCc1cccc(Br)c1,Percent Effect,"30.3 µM, […]",45.5%
COc1cccc(CNC(=O)c2cccnc2N)c1,Percent Effect,"30.3 µM, […]",50.32%
COc1ccc(C(=O)NS(=O)(=O)c2cc(Cl)sc2Cl)cc1OC(F)F,Percent Effect,"30.3 µM, […]",16.5%
CCn1cc(NC(=O)NCC(c2ccsc2)N(C)C)cn1 (stereo not given),Percent Effect,30 µM,19.68%
COc1ccc(CC(=O)N2CCCC(n3cccn3)C2)cc1F (stereo not given),Percent Effect,30 µM,5.405%
CNC(=O)c1sccc1S(=O)(=O)Nc1ccc(C)cc1,Percent Effect,"30.3 µM, […]",8.63%
CN1CCOC(CN(C(=O)Cc2ccccc2F)c2nccs2)C1 (stereo not given),Percent Effect,"30 µM, 30.03 µM",-6.347%
c1ccc(Cc2nc(CN3CCCC3Cn3cncn3)cs2)cc1 (stereo not given),Percent Effect,30 µM,-0.1933%
Cc1ccc2nc(C3CCCN3Cc3csc(C)n3)[nH]c2c1 (stereo not given),Percent Effect,"30.3 µM, […]",32.46%
Cc1ccc2nc(C3CCCN3Cc3cccc(CCN)c3)[nH]c2c1 (stereo not given),Percent Effect,"30.3 µM, […]",54.52%
Cc1ccc2nc(C3CCCN3Cc3scnc3C)[nH]c2c1 (stereo not given),Percent Effect,"30.3 µM, […]",25.37%
O=C1NCCN(Cc2ccoc2)C1CC(=O)N1CCc2sccc2C1 (stereo not given),Percent Effect,"30.3 µM, […]",23.18%
CN(CC(=O)NC1(C)CCS(=O)(=O)C1)Cc1ccc(Br)cc1 (stereo not given),Percent Effect,30 µM,-0.9039%
O=C(O)C(F)(F)F.c1cnc(N2CCC3(COCc4cnc(-c5cccnc5)nc43)C2)nc1 (stereo not given),Percent Effect,"30 µM, 30.03 µM",17.52%
CN(C)C(=O)CN1CCC2(COCc3cnc(-c4cccnc4)nc32)C1.O=C(O)C(F)(F)F.O=C(O)C(F)(F)F (stereo not given),Percent Effect,"30.3 µM, […]",71.1%
CN(C)C(=O)CN1CCC2(COCc3cnc(-c4ccccc4)nc32)C1 (stereo not given),Percent Effect,"30.3 µM, […]",31.1%
CN(C)C1CCN(C(=O)c2cccc(S(=O)(=O)NCC3(C)COC3)c2)C1 (stereo not given),Percent Effect,"30.3 µM, […]",28.53%
Cn1nccc1CN1CCCC(COc2ccccc2F)C1 (stereo not given),Percent Effect,"30.3 µM, […]",53.5%
CC(C)n1c(C2CCCN(Cc3ccnn3C)C2)nc2ccccc21 (stereo not given),Percent Effect,"30 µM, 30.03 µM",7.956%
CCn1cc(CN2CCCC(COc3ccccc3F)C2)cn1 (stereo not given),Percent Effect,"30.3 µM, […]",32.99%
COc1ccc(CN2Cc3[nH]nc(C(=O)N(C)C)c3C2)cc1,Percent Effect,"30.3 µM, […]",5.856%
COc1ccc(CCN(C)CCS(=O)(=O)c2ccc(Cl)cc2)cc1OC,Percent Effect,"30.3 µM, […]",7.861%
CCN(CCS(=O)(=O)c1ccc(Cl)cc1)Cc1ccc(OC)c(OC)c1,Percent Effect,"30.3 µM, […]",54.72%
COc1ccc(CN(C)CCS(=O)(=O)c2ccc(Cl)cc2)cc1OC,Percent Effect,"30.3 µM, […]",56.02%
COc1ccc(CCCN(C)C(=O)c2cc(Cl)c[nH]2)cc1OC,Percent Effect,"30.3 µM, […]",32.32%
COCCN(C)Cc1ccc(OC)c(OC(F)F)c1,Percent Effect,"30 µM, 30.03 µM",7.354%
CCN(Cc1nccs1)Cc1cc(Cl)ccc1OC,Percent Effect,"30.3 µM, […]",-1.846%
Cc1cc(C)n(Cc2ccc(-c3noc(C(=O)NC[C@@H](C)O)n3)cc2)n1,Percent Effect,"30.3 µM, […]",18.71%
O=C(O)C(F)(F)F.O=C(O)C(F)(F)F.c1cnc(N2CCC3(CCN(Cc4ccncc4)CC3)CC2)nc1,Percent Effect,"30 µM, 30.03 µM",38.21%
Cc1nccn1CC1CCCN(S(=O)(=O)c2cnn(C)c2)C1 (stereo not given),Percent Effect,"30.3 µM, […]",12.01%
O=C(N1CCOCC1)N1CCOC[C@H](Oc2ccc(C(F)(F)F)cc2)C1,Percent Effect,"30.3 µM, […]",-1.363%
COc1cc(CN2CC[C@@H](N3CCCCCC3)[C@H](O)C2)cc(Cl)c1OC,Percent Effect,"30.3 µM, […]",50.85%
COc1cc(Cl)c(CN2CCC(C(N)=O)C2)cc1Cl (stereo not given),Percent Effect,"30.3 µM, […]",31.88%
COc1cc(Cl)cc(CN2CCCC(N3CCCC3)C2)c1OC (stereo not given),Percent Effect,"30.3 µM, […]",12.54%
COCCC(=O)N1CCC2(CCN(Cc3ccc(OC)c(F)c3)C2)C1 (stereo not given),Percent Effect,"30.3 µM, […]",-20.78%
CC(=O)NCc1ccc(C(=O)N2CCCc3c(F)ccc(C)c32)cc1,Percent Effect,"30.3 µM, […]",35.68%
COc1cccc2c1OCC(Cc1cc(C(=O)N3CCCC3)ccn1)C2 (stereo not given),Percent Effect,"30.3 µM, […]",20.15%
CNC(=O)c1ccnc(CC2COc3c(cccc3OC)C2)c1 (stereo not given),Percent Effect,"30.3 µM, […]",-40.6%
COc1cccc2c1OCC(Cc1cc(C(N)=O)ccn1)C2 (stereo not given),Percent Effect,"30.3 µM, […]",69.64%
CCOc1ncccc1CNC(=O)Nc1ccccc1,Percent Effect,30 µM,-12.58%
COc1nn(C)cc1-c1nnc(SCc2cccnc2)n1C,Percent Effect,"30.3 µM, […]",-1.752%
CC(C)=CCC1(C(=O)O)CCCN(CCC(=O)NC2CC2)C1 (stereo not given),Percent Effect,"30.3 µM, […]",0.5122%
CCN(CC)C(=O)c1nc2c(s1)CCN(Cc1cccc(OC)c1)CC2.O=C(O)C(F)(F)F,Percent Effect,"30.3 µM, […]",-7.279%
COc1ccccc1OCCN(C)c1cc(C)nc(N)n1,Percent Effect,"30.3 µM, […]",6.974%
Cc1cc(N(C)CCOc2ccccc2F)nc(N)n1,Percent Effect,"30.3 µM, […]",60.08%
COc1ccc(OCCN(C)c2cc(C)nc(N)n2)cc1,Percent Effect,"30.3 µM, […]",6.601%
Cc1nc(C2CCCN2CC(=O)Nc2cc(C(C)(C)C)nn2C)no1 (stereo not given),Percent Effect,30 µM,12.3%
CC(C)n1cnnc1CN(C)CC1CCCNC1 (stereo not given),Percent Effect,"30.3 µM, […]",32.72%
Cl.N#Cc1ccc(NC(=O)C2CSCN2)cc1 (stereo not given),Percent Effect,"30.3 µM, […]",0.03454%
CS(=O)(=O)NCCC1CN(Cc2ccccc2F)CCO1 (stereo not given),Percent Effect,"30.3 µM, […]",18.65%
OC1(Cn2ccnc2)CCN(C[C@]2(O)CCCN3CCCC[C@@H]32)CC1,Percent Effect,"30.3 µM, […]",-28.91%
O=C(NCCO)Nc1cccc(Cl)c1SC(F)F,Percent Effect,"30 µM, 30.03 µM",-27.47%
CC(=O)NCCNC(=O)Nc1cccc(Cl)c1SC(F)F,Percent Effect,"30.3 µM, […]",17.25%
CC(C(=O)Nc1cccc(Cl)c1SC(F)F)S(C)(=O)=O (stereo not given),Percent Effect,"30.3 µM, […]",58.19%
